# Assay results reported in PubChem BioAssay (NCATS).
# Inconclusive results are not listed. Where a call stands in place of a potency, no number is given. Active and inactive are the calls of the source. The call rests on the fitted dose curve; in most records, active means well fitted inhibition curve with a large enough effect; inconclusive means small, poorly fitted or top-dose-only effect, or effect the other way; inactive means flat fitted curve, though single readings scatter.
# Test: Quantitative high throughput screen for delayed death inhibitors of the malarial parasite plastid, 48 hour incubation (AID 488752); further: nearly all actives have a fitted effect of over 65% in size
# Conditions: Plasmodium falciparum growth; series mostly up to 28.7 µM
# Excerpt: NIH Molecular Libraries Probe Production Network [MLPCN]
# NIH Chemical Genomics Center [NCGC]
# Assay Provider: David Fidock and Eric Ekland, Columbia University
# The goal of this screen is to discover new antimalarial compounds that act by inhibiting the development of the apicoplast in the malarial parasite Plasmodium falciparum. The biochemical processes that make this organelle essential for erythrocytic stage parasites are not well understood. However, antibiotics, such as azithromycin and tetracycline, which target the apicoplast translational machinery, have a potent antimalarial effect.
# We have developed a cell-based assay that measures parasite growth based on the expression of an integrated copy of a firefly luciferase reporter. To detect small molecules that cause this 'delayed death' phenotype, erythrocytes infected with the luciferase-expressing parasites were incubated with compounds for either one or two generations, corresponding to 48 and 96 hours, respectively. Compounds that inhibit parasite growth in the second generation, but not the first, should be enriched in antimalarials that target the apicoplast. Growth inhibition is detected by a decrease in luciferase activity
# Four microliters of culture medium (RPMI 1640 with 0.5% w/v Albumax (GIBCO), 24 mM sodium bicarbonate and 10 ug/mL gentamycin) were dispensed by a Multi-drop Combi into white solid 1536-well plates (Grenier) and 23 nL compound was added by a pin tool. Four microliters of infected erythrocytes (2% hematocrit, 0.1% parasitemia final concentration) in culture medium were dispensed and the plates incubated for 48 hours at 37 C in 5% CO2. Two microliters of luciferase detection reagent was added and luminescence was detected by a ViewLux (PerkinElmer) reader
# Potency means the concentration at half of the fitted maximal effect.
row,SMILES,Potency
1,Cc1ccc(S(=O)(=O)NC(=O)NN2CCCCCC2)cc1,inactive
2,N[C@@H](COP(=O)(O)O)C(=O)O,inactive
3,c1cnc(N2CCN(Cc3ccc4c(c3)OCO4)CC2)nc1,inactive
4,Cc1scc2c1N(C(=O)CN1CCN(C)CC1)c1ccccc1NC2=O,inactive
5,NC(Cc1ccc(Cl)cc1)C(=O)O (stereo not given),inactive
6,COc1ccc(CN(CCN(C)C)c2ccccn2)cc1,inactive
7,NC(=O)N1c2ccccc2C=Cc2ccccc21,inactive
8,NC(=O)c1ncn([C@@H]2O[C@H](CO)[C@@H](O)[C@H]2O)c1O,inactive
9,CN(C)CC[C@@H](c1ccc(Br)cc1)c1ccccn1,inactive
10,COc1cc(C(=O)OCCCN2CCCN(CCCOC(=O)c3cc(OC)c(OC)c(OC)c3)CC2)cc(OC)c1OC,13.1 µM (active)
11,NC/C=C/C(=O)O,inactive
12,CNC1(C)C2CCC(C2)C1(C)C (stereo not given),inactive
13,c1ccc2c(c1)CCCC2C1=NCCN1 (stereo not given),inactive
14,C[C@]12CCC(=O)C=C1CC[C@@H]1[C@@H]2CC[C@@]2(C)[C@H]1CC[C@]2(O)C(=O)CO,inactive
15,CCN1CCc2nc(N)oc2CC1,inactive
16,OCCN1CCN(CC/C=C2/c3ccccc3Sc3ccc(C(F)(F)F)cc32)CC1,8.28 µM (active)
17,CC(=O)[C@]1(O)Cc2c(O)c3c(c(O)c2[C@@H](O[C@H]2C[C@H](N)[C@H](O)[C@H](C)O2)C1)C(=O)c1ccccc1C3=O,3.7 µM (active)
18,COc1ccc(CCN(C)CCCC(C#N)(c2cc(OC)c(OC)c(OC)c2)C(C)C)cc1OC (stereo not given),8.28 µM (active)
19,O=C(O)CN(CCN(CC(=O)O)CC(=O)O)CCN(CC(=O)O)CC(=O)O,inactive
20,CN(C(=O)CCCOc1ccc2[nH]c(=O)ccc2c1)C1CCCCC1,inactive

row,SMILES,Potency
1,CCCN(CCC)CCc1cccc2c1CC(=O)N2,inactive
2,CCN(CC)CC(=O)Nc1c(C)cccc1C,inactive
3,Cc1nnc(SCC2=C(C(=O)O)N3C(=O)[C@@H](NC(=O)Cn4cnnn4)[C@H]3SC2)s1,inactive
4,FC(F)(F)c1ccccc1-n1ccnc1,inactive
5,CCN(CC)CCNC(=O)c1ccc(NC(C)=O)cc1,inactive
6,CC(N=C(NC#N)Nc1ccncc1)C(C)(C)C (stereo not given),inactive
7,Nc1c2c(nc3ccccc13)CCCC2O (stereo not given),inactive
8,O=C(O)CCCCCCCC(=O)O,inactive
9,CCOC(=O)c1cnc2c(cnn2CC)c1NN=C(C)C,inactive
10,Cc1ccc(=O)n(-c2ccccc2)c1,inactive
11,Cc1nc2ccccn2c(=O)c1CCN1CCC(C(=O)c2ccc(F)cc2)CC1,inactive
12,CCN1CCC[C@H]1CNC(=O)c1c(O)c(Cl)cc(Cl)c1OC,inactive
13,COC(=O)C1=C(C)NC(C)=C(C(=O)OCCN(C)Cc2ccccc2)C1c1cccc([N+](=O)[O-])c1 (stereo not given),2.94 µM (active)
14,C[N+](C)(C)CCCCCCCCCC[N+](C)(C)C,1.04 µM (active)
15,COC(=O)[C@@H](N)Cc1ccc(O)c(O)c1,inactive
16,CN/C(=C\[N+](=O)[O-])NCCSCc1ccc(CN(C)C)o1,inactive
17,C(=C\c1ccccc1)/CN1CCN(C(c2ccccc2)c2ccccc2)CC1,inactive
18,CCN(CC)CCOCCOC(=O)C1(c2ccccc2)CCCC1,inactive
19,CC(=O)OC(C)C[N+](C)(C)C (stereo not given),inactive
20,C[C@]12CCC(=O)C=C1CC[C@@H]1[C@@H]2C(=O)C[C@@]2(C)[C@H]1CC[C@]2(O)C(=O)CO,inactive
